Screens (PubChem BioAssay)
This is a sample that favours compounds with a hit; in the whole collection about 3.5% have one here.
FBW7 act = human FBW7 E3 ligase activation, primary screen | AlphaScreen FBW7–phospho-cyclin E peptide binding, activator screen | Q969H0 | normalized activity (activation), % at 26.1 µM | AID 1259310 | actives 0.13% (n = 650,000); in the data active = normalized activity above about 1.9%;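 also: purified mutant Fbw7 with reduced substrate affinity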
GPR151 ag = human GPR151 activation | Q8TDV0 | PathHunter beta-arrestin GPR151 cells, luminescence | activation, % at 11.2 µM | actives 1% (n = 650,000); in the data active = activation above about 4.9%
Target sequence (Q8TDV0 whole entry, looked up): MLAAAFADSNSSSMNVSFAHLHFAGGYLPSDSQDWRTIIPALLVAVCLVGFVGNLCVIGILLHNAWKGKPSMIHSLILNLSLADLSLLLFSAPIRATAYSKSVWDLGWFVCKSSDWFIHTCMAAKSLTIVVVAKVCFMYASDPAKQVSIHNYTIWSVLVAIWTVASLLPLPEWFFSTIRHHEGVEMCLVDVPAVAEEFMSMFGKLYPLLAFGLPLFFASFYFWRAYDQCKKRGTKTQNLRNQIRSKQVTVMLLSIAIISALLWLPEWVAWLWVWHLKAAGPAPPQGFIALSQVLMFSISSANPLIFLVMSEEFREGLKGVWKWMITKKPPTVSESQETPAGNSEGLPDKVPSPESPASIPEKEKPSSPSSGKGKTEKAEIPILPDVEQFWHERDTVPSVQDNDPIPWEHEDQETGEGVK
TEAD-YAP block = TEAD-YAP interaction inhibition; actives 1.4% (n = 640,000); inhibition, % at 9.12 µM; HEK-TIYL cells, TEAD-Gal4/YAP UAS-luciferase luminescence; AID 1259422; in the data active = inhibition above about 32%
MITF inh = inhibitors of human MITF. O75030. actives 0.91% (n = 650,000). AlphaScreen MITF homodimerization, bead proximity signal. inhibition, % at 2.6 µM; in the data active = inhibition above about 50%
Hits are given with their value; – = inactive.

SMILES	FBW7 act	GPR151 ag	TEAD-YAP block	MITF inh
O=c1c2sc(=S)n(Cc3ccco3)c2nc(SCc2ccc(F)cc2Cl)n1-c1ccc(F)cc1	–	–	–	–
CCOCCOC(=O)C1=C(C)NC2=C(C(=O)CCC2)C1c1ccccc1OC (stereo not given)	–	–	–	–
Cc1ccc(CNC(=O)CNC(=S)N(Cc2ccccc2)Cc2cccs2)cc1	2.0	–	–	–
CCOc1cc(/C=N\NC(=O)c2ccc(N)cc2)ccc1OCc1ccccc1	–	–	–	–
Cn1cc(/C=C2/NC(=O)N(c3cccc(Cl)c3)C2=O)c2ccccc21	–	–	50	–
COc1ccc(CN2Cc3cc(C)ccc3OC(C)C2)cc1O (stereo not given)	–	–	55	–
COc1ccc2c(c1)O[C@@H]1COc3cc(OC)c(OC)cc3[C@@H]1C2=O	–	–	32	–
COc1ccc2cc3c(N)nn(C(=O)c4cccnc4)c3nc2c1	–	–	32.3	–
CCN1CCN(CCCNC(=O)c2ccc3c(c2)NC(=O)C(CSCc2ccccc2C)N3)CC1 (stereo not given)	–	–	–	–
CC(=O)NC1C(=O)Nc2c(C)ccc(Cl)c21 (stereo not given)	–	–	–	–
COC(=O)c1ccc(OCC2c3cc(OC)c(OC)cc3CCN2C(=O)c2ccc(S(=O)(=O)N(C)C)cc2)cc1 (stereo not given)	–	–	–	–
CCOC(=O)N1CCc2c(sc(NC(=O)c3ccccc3)c2C#N)C1	–	–	51	–
CSc1ccc(/C=C/C(=O)Nc2ccc(S(=O)(=O)NCc3ccco3)cc2)cc1	–	–	–	–
O=C1CCCN1CCCNc1nc(NCCCN2CCCC2=O)c2ncn(-c3ccsc3)c2n1	–	–	39	–
N#CC1=C(N)Oc2cc(N)ccc2C1c1cccc(Br)c1 (stereo not given)	–	–	55.1	–
O=C(Nc1ccc(Cl)cn1)c1ccccc1Cl	–	–	–	–
O=C(CSc1nc2ccccc2o1)NCCCOc1cccc2cccnc12	–	–	–	–
c1cc(Nc2ccnc(Nc3ccc(N4CCOCC4)cc3)n2)c2ccncc2c1	2.6	–	–	–
Oc1c(C(c2cccs2)N2CCOCC2)ccc2cccnc12 (stereo not given)	–	–	76.7	60.7
Cc1cccc(NC(=O)CN2C(=O)CC(c3ccco3)Sc3ccccc32)c1 (stereo not given)	–	–	–	–
Nc1nc(Nc2ccc(Cl)cc2)nc2ccccc12	–	–	52	–
COc1ccccc1CC(=O)N1CCC(c2[nH]ncc2-c2ccccc2)CC1	–	–	–	–
N#Cc1c(=O)c2c(=O)oc3ccccc3c2n2nc3n(c12)CCCCC3	–	–	–	–
CC(=O)Nc1ccc(S(=O)(=O)N2c3ccccc3C(C)=CC2(C)C)cc1	–	–	58	–
COc1ccc(C2C(C#N)=C(N)N(N(C)C)C3=C2C(=O)CCC3)cc1 (stereo not given)	–	–	–	–
SMILES	FBW7 act	GPR151 ag	TEAD-YAP block	MITF inh
O=c1c(O)c(-c2cc(O)c(O)c(O)c2)oc2cc(O)ccc12	–	–	–	78.4
Cc1cc(=O)oc2c1ccc1oc(C(=O)c3ccccc3)c(-c3ccccc3)c12	–	–	72.0	–
Cn1c(Nc2nc(NCc3ccccc3)c3ncn(-c4ccccc4)c3n2)nc2ccccc21	–	–	–	–
COCCCN1C(=O)/C(=C\c2ccccc2OC)C(C(=O)OC)=C1C	–	–	–	–
COc1cccc(-c2nc3sc4c(c3c(=O)n2CC(=O)NC2CCCCC2)CCCC4)c1	–	–	–	–
Cc1ccc(-n2c(SCC(=O)N3CCCC3)nc3c(sc(=S)n3-c3ccccc3C)c2=O)cc1	–	–	–	–
COc1cc(Nc2cc(Nc3nccc4ccccc34)nc(N)n2)cc(OC)c1OC	–	–	77	–
CN1CCN(C/C=C/c2ccc(N(C)C)cc2)CC1	–	–	–	67.9
CC(NC(=O)c1cccc(Br)c1)C1CCCO1 (stereo not given)	–	–	–	–
COCCNc1ccc2ncc(-c3ccccc3F)n2n1	–	–	49	–
COc1ccc2[nH]c(=O)c(CN(CC3CCCO3)S(=O)(=O)c3ccc(C)cc3)cc2c1 (stereo not given)	–	–	–	–
COc1cccc(-c2ccc(N3CCN(C)CC3)nc2)c1	–	–	–	–
COc1cccc(CN2CCN(Cc3ccccc3)C(CCO)C2)c1O (stereo not given)	–	–	–	–
OCCNc1nc(N2CCOCC2)nc2c1ncn2-c1ccccc1	–	–	48	–
COc1cc(N(C)C)c([N+](=O)[O-])cc1C(=O)ON=C1CC2CCC(C1)N2C	–	–	–	–
COc1ccc(S(=O)(=O)N2c3ccccc3CC2C)cc1 (stereo not given)	–	–	48	–
O=C(CCSc1ccc(Cl)cc1)Nc1nc(-c2ccccn2)cs1	–	–	34	–
